# Source: PubChem BioAssay
# Abeta rescue – A-beta toxicity reversal in yeast; yeast expressing A-beta42, growth rescue, OD600, 48 h; response scale: 0% DMSO, 100% iron-clioquinol control; Potency, µM (series often up to 46.1 µM), usual class: activators; hit rate 0.063% among 410,000; AID 1347071; note: nearly all actives have a fitted effect of over 55% in size
#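 Growth rescue measured by 600 nm absorbance after 48 h yeast culture at 30 C with compound. Values normalized between DMSO and an equimolar ferric chloride plus clioquinol control.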
# FUS suppressor – FUS proteinopathy suppression in yeast. S. cerevisiae FUS-expressing, growth rescue, OD600, 24 h. Potency, µM (highest dose often 76.6 µM), hits mostly activators. hit rate 0.24% among 390,000. AID 1347120; note: nearly all actives have a fitted effect of over 55% in size
#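 Yeast FUS proteinopathy model; galactose-induced FUS (2%), starting OD 0.005. Cpds in dilution series, 24hr, 30C, 99% humidity. Abs 600 nm growth. Pos ctrl CP55940 (top 92uM final); neg ctrl DMSO.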
# aSyn rescue – inhibitors of alpha-synuclein toxicity in yeast. Yeast expressing alpha-synuclein, growth rescue, BacTiter-Glo, 24 h. Potency, µM (doses to about 46.1 µM), most hits filed as activators. hit rate 0.14% among 370,000; note: nearly all actives have a fitted effect of over 65% in size
#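 Rescue of yeast growth: cells expressing toxic alpha-synuclein, induced in galactose at OD600 0.02, incubated with compound 24 h at 30 C. ATP luminescence quantified growth; inhibitors of toxicity appear as activators.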
# TDP-43 yeast inh – TDP-43 toxicity inhibition in yeast | TDP-43 expressing yeast growth rescue, BacTiter-Glo, 24 h | Potency, µM (series often up to 46.1 µM), hits mostly activators | AID 652104 | hit rate 1.8% among 410,000; note: nearly all actives have a fitted effect of over 50% in size
#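 Yeast cells expressing TDP-43 under galactose induction are exposed to compounds for 24 hr at 30 deg C. BacTiter-Glo luminescence measures growth, so protective compounds score as activators.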
# A number is an active result; - = inactive; ? = inconclusive; . = no result given; [ ] = remark or other dose. Hits are enriched below; roughly 2.1% of the tested compounds scored in any of these assays. Calls come from the whole dose curve; as a rule, active = well fitted curve in the direction sought with a large enough effect; inconclusive = small, poorly fitted or top-dose-only effect, or another doubt; inactive = no such curve, though single readings can be large; an effect the other way counts as inactive or inconclusive.
SMILES,Abeta rescue,FUS suppressor,aSyn rescue,TDP-43 yeast inh
CSc1nnc(-c2cccs2)n1C,-,-,-,-
CC(=O)Nc1cc(C(=O)NCc2ccc(C)cc2)ccc1S(=O)(=O)c1ccc(Cl)cc1,-,-,-,-
Cc1ccc(CN=c2c([N+](=O)[O-])nn(-c3cccc(C)c3)n2O)cc1,-,-,-,15.8µM
O=C(C1CCCCC1)N1CCC2CC1c1cc(Cl)ccc12 (centres undefined),-,-,-,-
O=C(c1ccccc1)N1c2ncnn2C2(CCCCC2)[C@@H]2CCCC[C@@H]21,-,-,.,35µM
FC(F)(F)c1cc(CCN2C(=S)NC[C@@H]2Cc2ccccc2)cc(C(F)(F)F)c1,?,?,-,22µM
COc1ccc(N2CCN(C(=O)CCC(=O)N3CCOc4ccc(Cl)cc43)CC2)cc1,-,-,-,16µM
Cc1ccc(NC(=O)Cn2cc(S(=O)(=O)c3ccc(C)cc3)c(=O)c3cc4c(cc32)OCO4)cc1,-,-,.,-
O=C(Cc1ccccc1)Nc1c(C(=O)c2ccccc2)oc2ccccc12,-,-,.,-
O=C(NC12CC3CC(CC(C3)C1)C2)c1ccc([N+](=O)[O-])o1,-,-,-,20µM
CC(Oc1ccccc1)C(=O)Nc1ccc(C(=O)OCc2cc(=O)n3ccsc3n2)cc1 (centres undefined),-,?,.,20µM
COc1ccc2nc(N3CCC(C)CC3)c(C#N)cc2c1,-,-,-,35µM
Cc1ccc(Nc2c(-c3ccc(C)o3)nc3cnccn23)cc1,-,-,-,22.4µM
CC(=O)Nc1c(C(=O)c2ccccc2)oc2ccccc12,-,-,.,7.9µM
CCN1C(=O)/C(=C\c2nc3ccccc3c(=O)n2CC)c2ccccc21,-,-,-,12.6µM
O=C(c1ccc(F)cc1)N1CCN(CCc2ccncc2)CC1,-,-,.,-
CCC(C)[C@H]1COCCS(=O)(=O)N1Cc1ccc(Br)cc1 (some centres undefined),-,-,-,35µM
CC(=O)Nc1cc(C(=O)NCc2ccccc2Cl)ccc1Sc1ccc(F)cc1,-,-,.,22µM
CC(C)Nc1nc(NC(C)C)nc(SCCOC(=O)Nc2ccc(Cl)cc2Cl)n1,-,.,-,16µM
COC(=O)c1nnn(-c2cccc(C)c2)c1C(=O)OC,-,-,.,-
CN(C)c1ccc2c(=O)c3ccccc3oc2n1,-,-,?,15.8µM
Cc1cccc(N2C(=O)CSC23C(=O)N(CC(=O)NCc2ccccc2Cl)c2ccccc23)c1 (centres undefined),-,-,-,-
COc1ccc2c(c1)N=C(c1[nH]c3ccccc3c1CCN1C(=O)c3ccccc3C1=O)[C@]2(O)CCN1C(=O)c2ccccc2C1=O,.,17.8µM,.,.
CCOc1ccc(OCC)c(NS(=O)(=O)c2cc(-c3onc(C)c3C)ccc2OC)c1,-,-,.,-
CCCn1ncc2c(Nc3ccc(C)c(C)c3)ncnc21,-,-,-,11µM
SMILES,Abeta rescue,FUS suppressor,aSyn rescue,TDP-43 yeast inh
Cc1cccc(NC(=S)NC(C)C(c2ccccc2)N2CCN(C)CC2)c1C (centres undefined),-,-,-,-
CC(C)CC(c1nnnn1Cc1cccs1)N1CCN(c2nc3ccccc3s2)CC1 (centres undefined),-,-,-,?
CCN(CC)c1ncnc2c1sc1nc(C)cc(C)c12,-,-,-,22µM
O=C(C1CCCCC1)N1CCN=C1SCc1cccc([N+](=O)[O-])c1,-,-,-,18µM
O=C(CCSCc1cccc(Cl)c1)NCc1ccc(F)cc1Cl,?,-,.,22µM
Cc1ccccc1S(=O)(=O)Cc1ccc(C(=O)NCc2ccccc2Cl)o1,-,-,.,-
CCCCC(CC)CNC(=O)c1[nH]c(C)c(C(C)=O)c1C (centres undefined),-,-,-,13µM
Cc1ccc(-c2nc(C(=O)Nc3cccc(C#N)c3)c3n2CCCCC3)cc1,-,-,-,-
CCCCCn1nc(C(=O)N(CC)c2c(N)n(CCCC)c(=O)[nH]c2=O)c2ccccc2c1=O,-,-,-,-
Cn1c(SCc2ccc(F)cc2)nnc1-c1cnccn1,-,-,-,-
Nc1c(C(=O)NCc2ccco2)nnn1CC(=O)Nc1ccccc1,-,40µM,-,-
COc1ccccc1C(=O)Nc1cc(Cl)ccc1O,-,-,-,-
CCN(CC)C(=O)Cn1c(SCC(=O)Nc2ccc(F)cc2)nc2ccccc21,-,-,.,-
Oc1ccc(Nc2nc(-c3cccnc3)cs2)cc1,-,-,-,-
COc1cc(OC)c(/C=C/c2nc3ccccc3o2)c(OC)c1,.,.,-,.
Cn1c(NCC(O)c2ccccc2)nc2c1c(=O)n(Cc1ccc(Cl)c(Cl)c1)c(=O)n2C (centres undefined),-,8.91µM,-,-
COc1cc(OC)cc(C(=O)Nc2ccc(Nc3ccccc3)cc2)c1,-,25.1µM,-,-
COc1cc(NC(=O)CCc2nnc3ccc(N4CCN(C)CC4)nn23)cc(OC)c1,-,-,-,-
COc1ccc(OC)c(/C=C/C(=O)c2ccc3c(c2)OCCO3)c1,-,-,-,11.2µM
Cc1cc(O)c(C(c2ccc(Cl)cc2)N2CCN(c3ccccc3)CC2)c(=O)n1Cc1ccco1 (centres undefined),-,-,.,-
O=C(N(c1ccccc1)c1ccccc1)N(c1ccccc1)c1ccccc1,-,-,-,-
O=C(O)c1cccc(COc2cccc3ccccc23)c1,-,-,-,35µM
COc1ccc(NC(=O)C2Cc3c(-c4cccc(NC(C)=O)c4)ccnc3O2)cc1 (centres undefined),-,-,-,-
CC(C)N(C(=O)c1ccccc1-c1ccccc1)C(C)C,-,-,20µM,-
COc1ccc(NC(=O)Nc2cccc3c2O[C@H](CN(C)C(=O)Nc2ccc(OC)cc2)[C@@H](C)CN([C@H](C)CO)C3=O)cc1,-,32µM,-,-
SMILES,Abeta rescue,FUS suppressor,aSyn rescue,TDP-43 yeast inh
CCCCCS(=O)(=O)c1oc(-c2cccs2)nc1S(=O)(=O)c1ccc(C)cc1,-,-,.,-
Cc1nc2ccc(NC(=O)Cc3ccc(Br)cc3)cc2s1,-,-,-,-
CCc1ccc2nc(N(Cc3cccnc3)C(=O)c3cccs3)sc2c1,-,-,.,32µM
COc1ccc(-c2csc(CCn3nc(C)cc3C)n2)cc1OC,-,-,-,-
C=C1c2nc3ccccc3n2C=C(c2ccc(C)cc2)N1c1ccccc1,-,.,-,14µM
CN(C)CCN(C(=O)c1ccc2c(c1)OCCO2)c1nc2c(Cl)cccc2s1,-,-,-,-
CSCCC(NC=O)C(=O)NC(C)C(=O)O (centres undefined),-,-,-,-
CC(=O)Nc1ccc(/C=C2\CCc3ccccc3C2=O)cc1,-,-,-,35µM
COc1c(C)cc(Br)cc1C(=O)Nc1cccc(NC(=O)c2ccco2)c1,-,.,-,?
Cc1cccc(CS(=O)(=O)c2ncc(Cl)c(C(=O)Nc3nnc(C(C)C)s3)n2)c1,-,-,-,?
